# The campaign covered roughly 290,000 compounds. About 670 (0.23%) were called active. Only a selection was taken, and actives are over-represented in it overall. A number with no mark means an inactive call.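 Rule for the calls: active = inhibition above a per-plate limit of that plate's mean compound inhibition plus 3 SD (cut at about 60% in these data); inactive = the rest.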
# Assay: suppression of KLF5 promoter-driven luciferase – DLD-1 cells, luminescence, primary screen (AID 1700);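 note: 0% = DMSO wells and 100% = LY294002 at 200 µM; higher means less KLF5 promoter-driven luciferase light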
# Conditions: DLD-1 KLF5 promoter-luciferase reporter, at 5 µM, active compounds read high
row,Compound,inhibition
1,CCCOc1ccccc1C1CC(=O)Nc2cc3c(cc21)OCO3 (stereo unspecified),46.2%
2,COc1ccc(NC(=O)CCCN2C(=O)C(c3ccccc3)Oc3cccnc32)cc1 (stereo unspecified),-1.26%
3,NS(=O)(=O)c1ccc(CCNS(=O)(=O)c2cccc3cccnc23)cc1,-50.1%
4,CC/C(=N\NC(=O)c1c(C)nc2ccccn12)c1ccc(Cl)cc1,-19.6%
5,Nc1ccc2nn(-c3ccc(Cl)cc3)nc2c1,97.7% (active)
6,Cc1cc(Oc2ccc(Cl)cc2)nc(SCC(=O)c2ccccc2)n1,-18.8%
7,Cc1ccc(NC(=S)Nc2ncccc2C)c(C)c1,79.6% (active)
8,COc1ccc(/C=C(\C#N)c2c[nH]c3ccccc23)cc1,62.4% (active)
9,COc1ccc2[nH]cc(/C=C(/C#N)S(=O)(=O)c3ccccc3)c2c1,-24.4%
10,COc1ccccc1/C=N\Nc1cc(C)nc(-n2nc(C)cc2C)n1,-41.2%
11,c1ccc(-n2nc3ccccc3n2)cc1,-2.18%
12,CCN1C(=NCCc2cccnc2)N[C@@H](c2ccccc2)C(C(=O)OC)=C1C,-22%
13,Cc1cccc(C)c1OCCN1CCOCC1,-15.7%
14,Cc1ccc(CNC(=O)CCNS(=O)(=O)c2ccc(Br)s2)cc1,-6.34%
15,COc1ccccc1C(=O)NC(=S)NC12CC3CC(CC(C3)C1)C2,-5.49%
16,COc1cccc(/C=N/Nc2cc(C)nc(-c3ccccc3O)n2)c1O,-137%
17,CCN1CCCC1CNC(=O)c1cc2cc(OC)c(OC)cc2[nH]1 (stereo unspecified),-5.17%
18,Cc1ccc(/C=N/NC(=O)c2cc3ccccc3cc2O)o1,-47.3%
19,Cc1ccc(C(=O)NC23CC4CC(CC(C4)C2)C3)c(Cl)c1,-45.4%
20,COc1cc2c(cc1OC)CN(C(=O)c1ccc(S(=O)(=O)N3CCCCCC3)cc1)CC2,-28.3%
21,COc1cccc(-c2nc(CS(=O)CC(=O)NCc3ccc(F)cc3)c(C)o2)c1 (stereo unspecified),-11.1%

row,Compound,inhibition
1,Cc1ccn2c(=O)c(C(=O)NCCC3=CCCCC3)c(O)nc2c1,2.41%
2,O=C(Nc1cccc(Cl)c1)c1cc(S(=O)(=O)N2CCCCC2)c[nH]1,-39.1%
3,Cc1ccc(CNC(=O)C2CCN(S(=O)(=O)c3ccc4nc5c(c(C(=O)O)c4c3)CC(C)CC5)CC2)cc1 (stereo unspecified),-5.44%
4,CC(=O)c1ccc(N2Cc3ccccc3C2)cc1,-125%
5,COc1ccc(NC(=O)CCNC(=O)Cn2cnc3sc4c(c3c2=O)CCCC4)cc1OC,-21.6%
6,CC(C)CNS(=O)(=O)c1ccc(C(=O)Nc2ccc3c(c2)OCO3)cc1,-18.9%
7,O=C(CSc1nc(C2CC2)nc2ccccc12)Nc1cccc(O)c1,-13.5%
8,COc1ccc(C(=O)NN(C)c2nc(-c3ccccc3)cc(C)c2S(C)(=O)=O)cc1,-7.27%
9,CC(C)Oc1ccc(/C=N/NC(=O)c2nnn(-c3nonc3N)c2CN(C)C2CCCCC2)cc1,-15.7%
10,CCOc1ccccc1NC(=O)Cn1nnc(C(=O)NCc2cccs2)c1N,72.7% (active)
11,CCC(=O)NC(Nc1nc2ccc(C)cc2s1)(C(=O)OC)C(F)(F)F (stereo unspecified),21.2%
12,CCCCNC(=O)c1cn(CC)c2cc(N3CCN(C(=O)c4ccco4)CC3)c(F)cc2c1=O,-2.76%
13,Cn1c(=O)c2c(nc(NCCNC(=O)c3ccco3)n2Cc2ccccc2F)n(C)c1=O,-15%
14,CC(C)c1ccc(NC(=O)Cn2ncc3ccccc32)cc1,-106%
15,CCOc1cc(-c2conc2N)cc(OCC)c1OCC,5.84%
16,CN(c1cccc(NC(=O)c2ccc(CN3CCc4ccccc4C3)cc2)c1)S(C)(=O)=O,-29.8%
17,CCc1ccccc1S(=O)(=O)Cc1ccc(C(=O)NCCc2ccccc2)o1,-41.4%
18,Cc1nn2c(c1-c1ccccc1)N=C(c1ccco1)CC2c1ccccc1 (stereo unspecified),-26.4%
19,O=C(Nc1ccccc1C(=O)NCC1CCCO1)c1ccccc1F (stereo unspecified),-10.3%
20,N#CCC(=O)NC1CCC(CC2CCC(NC(=O)CC#N)CC2)CC1 (stereo unspecified),-13.8%
21,Cc1ccc(NC(=S)NCc2ccccc2Cl)c(C)c1,-3.59%

row,Compound,inhibition
1,O=C(CSc1ccc(-c2ccccn2)nn1)Nc1ccccc1,-2%
2,Cc1cc(N/N=C\c2ccc(Br)cc2)nc(-n2nc(C)cc2C)n1,3.64%
3,CCOC(=O)c1sc(NC(=O)c2sc(C)nc2C)nc1C,79% (active)
4,CSc1nc(N(C)NC(=O)c2cccc(C)c2)c2ccccc2n1,83.5% (active)
5,O=C1CCC(C(=O)N2CCN(c3ccccc3Cl)CC2)CN1CC1CCCCC1 (stereo unspecified),-15.8%
6,CC(C)CCn1c(=O)c2c(nc3n2CCCN3Cc2ccccc2)n(C)c1=O,-4.63%
7,COc1cc2c(cc1O)[C@H](Cc1ccc(Oc3cc(C[C@@H]4NCCc5cc(OC)c(O)cc54)ccc3O)cc1)NCC2,-7.79%
8,CC1CCC(NS(=O)(=O)c2ccc3c(c2)CC(=O)N3)CC1 (stereo unspecified),10.7%
9,COc1cccc(/C=N/Nc2ncc(C(F)(F)F)cc2Cl)c1O,101% (active)
10,CCNC(=O)CCc1nc(-c2ccc(C)cc2)no1,-43.2%
11,CCCCCNC(=O)C1c2ccccc2Oc2ccccc21,-20.8%
12,Cn1cc(CCC(=O)NC2CC2)c2ccccc21,-37%
13,COc1cccc(/C=N/NC(=O)c2[nH]nc3c2CCc2ccccc2-3)c1O,5.06%
14,O=C(NCCc1ccc(Cl)cc1)C1CCCN1C(=O)NCc1ccccc1 (stereo unspecified),-14.2%
15,COc1ccc(Nc2cc(C)nc(-n3nc(C)cc3C)n2)cc1,75.5% (active)
16,O=c1cc(-c2ccccc2)[nH]c2cc(F)ccc12,73.5% (active)
17,Cc1ccc(-c2cn3cc(C)ccc3n2)cc1,81% (active)
18,COc1ccc(C(C)NC(=O)C23CC4CC(CC(C4)C2)C3)cc1 (stereo unspecified),13.8%
19,COc1ccc(-c2cc(=O)oc3cc(OCC(=O)N(C)C4CCS(=O)(=O)C4)ccc23)cc1 (stereo unspecified),-4.99%
